# Test results as given in PubChem BioAssay (EPA / NIEHS).
# The source made the active and inactive calls. How the source made its calls: active means hit-call score of the fitted dose curve at least 0.9, where 1 is the maximum; inactive means score below 0.9.
# Experiment: ATG_NFI_CIS: Attagene CIS-FACTORIAL HepG2 Assay for human Nuclear Factor I (NFI) (AID 2282989)
# Conditions: HepG2 cis-regulatory reporter, NFI response element transcription; actives raise or lower the signal
# Protocol: ATG_CIS is a cell-based, multiplexed-readout assay that uses HepG2, a human liver cell line, with measurements taken at 24 hours after chemical dosing in a 24-well plate.ATG_NFI_CIS is one of 52 assay component(s) measured or calculated from the ATG_CIS assay. It is designed to make measurements of mRNA induction, a form of inducible reporter, as detected with fluorescence intensity signals by Reverse transcription polymerase chain reaction (RT-PCR) and Capillary electrophoresis technology.Data from the assay component ATG_NFI_CIS was analyzed into 1 assay endpoint. This assay endpoint, ATG_NFI_CIS, was analyzed with bidirectional fitting relative to DMSO as the negative control and baseline of activity. Using a type of inducible reporter, measures of mRNA for gain or loss-of-signal activity can be used to understand the reporter gene at the transcription factor-level as they relate to the gene NFIA. Furthermore, this assay endpoint can be referred to as a primary readout, because this assay has produced multiple assay endpoints where this one serves a reporter gene function. To generalize the intended target to other relatable targets, this assay endpoint is annotated to the dna binding intended target family, where the subfamily is nuclear factor I.
# Human liver HepG2 cells are transiently transfected with multiple reporter transcription units (MRTUs) in 6-well plates using FuGene 6 reagent (Roche; 3 ml FuGene/1 mg DNA). The MRTU constructs are regulated by a cis-regulating element (promoter). […] A major difference between the CIS and TRANS system is that in CIS activities of endogenous TFs are measured, whereas the TRANS assay evaluates changes in activities of exogenous, chimeric NR-Gal4 proteins. […] At the end of 24 hour incubation, total RNA was isolated using TriZol reagent (Invitrogen). The isolated RNA is then reverse-transcribed using oligo(dT) primer and Mo-MLV reverse transcriptase (Invitrogen) with DNAse I (Ambion) treatment for 30 min. The one-tenth of the produced cDNA was amplified by PCR using Taq DNA polymerase (Invitrogen) and two reporter sequence-specific primers. The PCR products were fluorescently labeled by primer extension with 6-arboxyfluorescein (6-FAM) 5'-labeled reporter sequence-specific primer (2 min at 95 C, 20 s at 68 C and 10 min at 72 C) and these products were digested with 5U of HpaI (New England Biolabs) for 2h at 37 C. The fragments were purified using Qiaquick PCR columns (Qiagen), analyzed on an ABI 3130xL genetic analyzer (Applied Biosystems) with peak positions identified by using a set of X-rhodamine (ROX)-labeled MapMarker1000 molecular weight standards (BioVentures). The raw capillary electrophoresis data was processed using Attagraph software (Attagene).
SMILES,outcome,AC50
CC(C)C(=O)OCCc1ccccc1,inactive,–
O=C(Nc1ccccc1)c1cc(Cl)ccc1O,–,5.49 µM (active)
CC(C)(O)Cc1ccccc1,inactive,–
CC(=O)c1ccccc1O,inactive,–
O=C1c2ccccc2C(=O)c2cc(S(=O)(=O)O)ccc21,inactive,–
CCCCC(CC)COC(=O)/C=C/c1ccc(OC)cc1 (stereo not given),inactive,–
COc1ccc(-c2coc3cc(O)cc(O)c3c2=O)cc1,inactive,–
CC(=O)OC1CCCCC1,inactive,–
CC(=O)OC(C)c1ccccc1 (stereo not given),inactive,–
C1CNCCN1,inactive,–
CCOc1ccc(NC(N)=O)cc1,inactive,–
CC(C)CCOCc1ccccc1,inactive,–
CCCCOC(=O)C(C)CC (stereo not given),inactive,–
C[Si]1(C)O[Si](C)(C)O[Si](C)(C)O[Si](C)(C)O[Si](C)(C)O1,inactive,–
CC1=C(O)C(=O)C(C)O1 (stereo not given),inactive,–
CC(C)=CCl,inactive,–
CC/C=C\C/C=C\C/C=C\CCCCCCCC(=O)OC,inactive,–
CCCCCCOC(=O)CCCCC(=O)OCCCCCC,inactive,–
C=CCCCCCCCCOC(C)=O,inactive,–
O=S(=O)(O)c1ccc(N=Nc2c(O)ccc3ccccc23)cc1,inactive,–

SMILES,outcome,AC50
CCCCOCC(C)O (stereo not given),inactive,–
CCN1CN(CC)CN(CC)C1,–,162 µM (active)
CC=CC(=O)OCC(C)C,inactive,–
CCCCCCO,inactive,–
Cc1c(Cl)cccc1Cl,inactive,–
CC(C)CO,inactive,–
CCCCCCCC(=O)OCC,inactive,–
O=C(O)c1cc(O)c2ccccc2c1O,inactive,–
O=C(Cl)c1ccc(C(=O)Cl)cc1,inactive,–
CCCC1CCCC(=O)O1 (stereo not given),inactive,–
Cc1ccc(S(=O)(=O)N=C=O)cc1,inactive,–
COC(C=C(C)CCC=C(C)C)OC,inactive,–
Cc1ccc(C)c(OCCCC(C)(C)C(=O)O)c1,inactive,–
CCCCCCCO,inactive,–
CCOB(OCC)OCC,inactive,–
CCCC(C)C(=O)OCC (stereo not given),inactive,–
Cc1c[nH]c(=O)[nH]c1=O,inactive,–
O=C(O)C(F)(F)C(F)(F)C(F)(F)C(F)(F)C(=O)O,inactive,–
CC1CCC(=O)C1=O (stereo not given),inactive,–
C=C[C@@]1(C)CC(=O)[C@]2(O)[C@@]3(C)[C@@H](O)CCC(C)(C)[C@@H]3[C@H](O)[C@H](OC(C)=O)[C@@]2(C)O1,inactive,–
